The campaign covered roughly 340,000 compounds. About 390 (0.11%) were called active. What follows is part of a selection rich in actives, with near analogues and random picks from the rest. Values without a mark were called inactive.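 The calls were made as follows: active = inhibition above the mean inhibition of all tested compounds plus 3 SD (cut at about 17% in these data); inactive = the rest.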

This assay deals with Troponin I, cardiac muscle (Homo sapiens) + Troponin T, cardiac muscle (Homo sapiens) + Troponin C, slow skeletal and cardiac muscles (Homo sapiens) (UniProt P19429+P45379+P63316). Briefly: calcium desensitizers of cardiac thin filaments – biochemical, IANBD-TnC fluorescence, EC70 calcium, primary screen (AID 493244).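 Also: assay run at fixed EC70 calcium of 1.6 mM.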 The conditions noted are these: IANBD-labeled cardiac RTF, Ca2+ fluorescence; at 7.15 µM; active compounds read high.
As for `O=C(COC(=O)c1ccc(NS(=O)(=O)c2cccs2)cc1O)Nc1ccc(F)cc1`, the inhibition was -3.11%.

`Cc1ccc(-n2c(=O)c(C#N)cc3c(=O)n4ccccc4nc32)cc1C`: the inhibition is -2.12%.

Turning to `Cn1c(N)cc(=O)n(C)c1=S`, the inhibition was 1.39%.

For the compound `O=C(COC(=O)c1ccccc1Cl)NC1CCCCCCC1`, the inhibition was 3.26%.

In the case of `Cn1c2c(c(=O)n(C)c1=O)C(c1ccc(O)cc1)Nc1ccccc1O2` (stereo unspecified), the inhibition is 3.38%.

As for `Cc1cccc(N(C(=O)Cc2cccs2)C(C(=O)NC2CCCC2)c2ccsc2)c1` (stereo unspecified), the inhibition was 18.7% (active).

Regarding `O=C1COc2ccc(C(=O)COC(=O)C3CC(O)CN3S(=O)(=O)c3ccc(Cl)cc3)cc2N1` (stereo unspecified), the inhibition was -1.25%.

For the compound `CC(Sc1nnc(COc2ccccc2)n1-c1ccccc1)C(=O)O` (stereo unspecified), the inhibition was 2%.

Consider `Cc1ccc(NC(=O)C2CC2)cc1S(=O)(=O)N1CCOCC1`, for which the inhibition was 5.9%.

Regarding `O=C(C[C@H]1C(=O)N(c2ccc(F)c(F)c2)C[C@@H]1Cc1ccccc1)Nc1ccccc1`, the inhibition is -7.8%.

On to `CC1CC(C)CN(C(=O)CSc2ccsc2[N+](=O)[O-])C1` (stereo unspecified), for which the inhibition was -12.4%.

As for `Cc1nc2cc(S(=O)(=O)C(F)(F)F)ccc2s1`, the inhibition is 0.85%.

On to `CCOC(=O)C(C)Oc1cccc2c(=O)n(CC(=O)NCCc3ccc(OC)c(OC)c3)ccc12` (stereo unspecified), for which the inhibition is -4.75%.

As for `O=C1N=C2SCCN2/C1=C\c1c(Cl)cccc1Cl`, the inhibition is -0.73%.

Turning to `NS(=O)(=O)c1cccc(NC(=O)CC23CC4CC(CC(Br)(C4)C2)C3)c1`, the inhibition was -5.43%.

In the case of `COc1ccc2oc(N)nc2c1`, the inhibition was 1.17%.

Consider `CCc1[nH]nc(C(=O)N2CCCC(CO)(Cc3ccc(F)cc3F)C2)c1C` (stereo unspecified), for which the inhibition was -5.33%.

Regarding `Cc1ccc(NC(=O)C2CCC(C(C)(C)C)CC2)cc1S(=O)(=O)N1CCOCC1` (stereo unspecified), the inhibition was -8.96%.

As to `CC1CCCC(NC(=O)COC(=O)[C@@H]2CC(O)CN2S(=O)(=O)c2ccc3c(c2)OCCO3)C1C` (stereo partly specified), the inhibition is 20.7% (active).

As for `COc1ccc(C)cc1S(=O)(=O)N(CC(=O)Nc1cccc([N+](=O)[O-])c1)c1ccc(C)cc1`, the inhibition was 0.11%.

With `Cc1cc(NC(=O)CCC(=O)N(CC(=O)NC2CCCC2)c2ccc(F)cc2)no1`, the inhibition was -0.21%.

Take `CC(=O)C1C(c2ccc(Cl)cc2)c2c(n[nH]c2C)CC1(C)O` (stereo unspecified): the inhibition was -5.53%.

Consider `CC1CN(S(=O)(=O)c2cccc(C(F)(F)F)c2)CN1C(=O)N1CCOCC1` (stereo unspecified), for which the inhibition was 9.08%.

Consider `O=S(=O)(c1ccccc1)c1nc(Cc2ccccc2)oc1N1CCOCC1`, for which the inhibition is -3.71%.

Consider `Cc1cc(NC(=O)CCC(=O)N(CC(=O)NCC2CCCO2)c2ccccc2C)no1` (stereo unspecified), for which the inhibition is -4.7%.

With `O=C(C[n+]1cc(-c2ccc(Cl)c(Cl)c2)n2c1CCC2)c1cccs1`, the inhibition was 0.83%.

Take `O=C(COC(=O)c1ccccc1SCC(=O)NC1CCCCC1)NC1CCCCC1`: the inhibition is 1.46%.

With `C[C@]12c3[nH]c4ccc(Cl)cc4c3CCN1C(=O)[C@@H](CC(=O)NCCCn1ccnc1)C[C@@H]2C(=O)N1CCOCC1`, the inhibition is -5.19%.

`Cc1ccsc1C(C(=O)NC1CCCCC1)N(C(=O)Cc1cccs1)C1CC1` (stereo unspecified): the inhibition is -0.55%.

For `N=c1n(Cc2ccc(Cl)cc2)c2ccccc2n1CC(O)c1ccco1` (stereo unspecified), the inhibition was -16.9%.

With `COc1ccc(S(=O)(=O)NCC2CCCN(C(=O)c3occc3C)C2)cc1` (stereo unspecified), the inhibition was -1.36%.

As to `O=C1Nc2c(Br)cc(Br)cc2C1(O)N1CCOCC1` (stereo unspecified), the inhibition was -1.44%.

In the case of `CCC(NC(=O)c1cc(COc2ccc(F)c(F)c2)on1)c1ccncc1` (stereo unspecified), the inhibition is -0.88%.

In the case of `COc1ccc(NS(=O)(=O)c2cc(NC(=O)COc3ccccc3F)ccc2OC)cc1`, the inhibition was -0.92%.

As to `CCCCSc1nnc2c(n1)OC=Nc1ccccc1-2`, the inhibition was -2.01%.

As to `COC(C(=O)Nc1ccc(S(=O)(=O)Nc2ccc(C)c(C)c2)cc1)c1ccccc1` (stereo unspecified), the inhibition is -0.7%.

`Cc1cc(C)nc(Nc2n[nH]c(-c3ccccc3N)n2)n1`: the inhibition was 2.72%.

As to `CCc1noc(C)c1C(=O)Oc1ccc(N(C)S(=O)(=O)c2ccc(C)c(C)c2)cc1`, the inhibition was 0.79%.

As for `C/C(=N\NC(=O)C(N)=O)c1ccc2c(c1)OCCO2`, the inhibition was 17.1% (active).

For the compound `O=C(NCc1ccccc1Cl)C1CCC(CNc2c(N3CCCCC3)c(=O)c2=O)CC1` (stereo unspecified), the inhibition was -11.6%.

Consider `COc1ccc(Cl)cc1NC(=O)[C@@H]1CCCN1C(=O)c1cccs1`, for which the inhibition was 5.41%.

Regarding `CCCCCn1c(=O)c(C(=O)OCC)c(Cl)c2ccccc21`, the inhibition was 2.78%.

Regarding `COc1cccc2cc(C(=O)NCc3ccc(C)cc3)c(=N)oc12`, the inhibition was 0.64%.

With `C[N+](C)(C)CCNC(=O)c1cc[n+](Cc2ccccc2)c(/C=N/O)c1`, the inhibition is 0.25%.

Turning to `Cc1ccc2c(c1)C1C[N+](C)(CC(=O)c3ccccc3)CCC1N2C(=O)c1ccccc1Cl` (stereo unspecified), the inhibition was -13.7%.

In the case of `N#CCCn1ncc2ccccc21`, the inhibition is -17%.

Regarding `COC(=O)c1cccc(N(CC(=O)NCC2CCCO2)C(=O)CCC(=O)Nc2cc(C)on2)c1` (stereo unspecified), the inhibition was 17.2% (active).

On to `Cc1nc2ccc(NC(=O)c3cccc(S(=O)(=O)N4CCOCC4)c3)cc2s1`, for which the inhibition was 7.38%.

On to `CCc1nnc(NC(=O)c2cc(S(=O)(=O)N3CCN(CC)CC3)ccc2Cl)s1`, for which the inhibition is -8.17%.

For the compound `O=C(c1cccc(F)c1)N1CCN(c2ccc([N+](=O)[O-])c3cccnc23)CC1`, the inhibition was 12.4%.

Consider `O=S(=O)(Nc1ccc2nc(N3CCOCC3)sc2c1)c1ccccc1`, for which the inhibition was -15.4%.

With `COC(=O)Cc1c(O)ccn(Cc2cccc(C(F)(F)F)c2)c1=O`, the inhibition was 1.28%.

Consider `CN(c1ccccc1)S(=O)(=O)c1cccc(NC(=O)Cc2ccc(Cl)cc2)c1`, for which the inhibition is 11.1%.

In the case of `CN(C)c1ccc(NC(=O)CN2C3CCCC2CC(NC(=O)c2ccccc2)C3)cc1` (stereo unspecified), the inhibition was 1.88%.

For `Cc1ccc(OC(=O)CCC(=O)Nc2ccc(Br)cc2)cc1`, the inhibition was -3.9%.

Turning to `O=c1ccc2c(-c3ccccc3S(=O)(=O)O)c3ccc(O)c(O)c3oc-2c1O`, the inhibition was 141% (active).

A word on the inhibition: it is the change of the read-out against control, counted positive when it falls.

Source of the values: PubChem BioAssay AID493244 (The Scripps Research Institute Molecular Screening Center, 2011).
